High-throughput results from PubChem.
Autophagy mod: alters autophagy in cells | MEF GFP-LC3 puncta imaging; test concentration mostly 10 µM | calls only at 10 µM (by protocol) | hit rate 0.98% among 190,000;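 active = percentage of spot-positive cells more than 3 SD above its plate mean, without a fluorescence outlier flag or 80% toxicity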
HMGR II inh: inhibitors of class II HMG-CoA reductase from Enterococcus faecalis; AID 1066; purified E. faecalis HMGR, NADPH absorbance 340 nm kinetic; inhibition, % at 10 µM; hit rate 0.41% among 190,000;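 active = inhibition above a set limit, the median over all tested compounds plus 3 SD, cut at about 9.5% in these data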;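 also: enzyme runs in reverse so mevalonate oxidation gives rising NADPH absorbance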
Redox H2O2 prof: compounds producing H2O2 with reducing agent – biochemical, NIH compound library profiling, artefact control for MLSCN library redox annotation, primary screen | DTT-dependent redox cycling H2O2, phenol red/HRP absorbance; 100% = 100 µM peroxide control, 0% = buffer | activation, % at 10 µM | hit rate 0.03% among 200,000 | AID 878;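 active = activation of at least 50% relative to the plate's high and low controls in the primary single-dose screen; inactive = activation below 50%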;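 also: compound incubated with DTT at 0.8 mM final as the reducing agent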
Ins promoter up: MIN6 insulin promoter up-regulation. MIN6 insulin promoter-GFP reporter, high-content imaging; hits give high values. z-score at 5 µM. hit rate 0.3% among 190,000. AID 1625;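 active = z-score above 3 at 5 µM with at least 500 cells counted in the well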
Arbovirus anti: arbovirus infection inhibition | arbovirus infection cell-based antiviral screen | inhibition, % at 10 µM | hit rate 0.37% among 200,000 | AID 1251; in the data active = inhibition above about 30%
NCF1 inh: blocks human p47phox regulatory protein of NADPH oxidases | P14598 | p47phox/p22phox peptide binding, fluorescence polarization, 2 h | inhibition, % at 24.7 µM | hit rate 0.53% among 220,000;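 active = inhibition above about 30%, limit read from the data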
Target sequence (P14598 whole entry, looked up): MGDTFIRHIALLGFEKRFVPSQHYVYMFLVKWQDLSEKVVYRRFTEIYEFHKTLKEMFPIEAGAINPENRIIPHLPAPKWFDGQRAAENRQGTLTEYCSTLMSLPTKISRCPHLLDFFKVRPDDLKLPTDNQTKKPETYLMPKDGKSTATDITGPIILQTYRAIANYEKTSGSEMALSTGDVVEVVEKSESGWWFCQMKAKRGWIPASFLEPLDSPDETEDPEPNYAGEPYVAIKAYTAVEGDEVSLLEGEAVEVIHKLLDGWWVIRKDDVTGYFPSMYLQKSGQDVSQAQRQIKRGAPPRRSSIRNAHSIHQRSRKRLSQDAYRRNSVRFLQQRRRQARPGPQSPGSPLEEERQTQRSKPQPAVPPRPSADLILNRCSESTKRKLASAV
Each line names hits and unclear results; the compound was inactive in the other large screens. This is a sample that favours compounds with a hit; in the whole collection about 2.2% have one here.

CN1CCN(c2ccccc2NC(=O)COc2ccccc2)CC1	none
O=C(CN(Cc1ccccc1F)C(=O)Cn1nnc(-c2cccs2)n1)NC1CCCCC1	none
O=C(Nc1ccccc1)Nc1ccc2ocnc2c1	HMGR II inh 18
C=CCOc1ccc(Br)cc1CNC(C)(C)C	HMGR II inh 21.6 (no result: Ins promoter up)
Cc1ccc(S(=O)(=O)NCCC(=O)OCC(=O)Nc2ccccc2Cl)cc1	NCF1 inh 33.0
Cc1ccc(-c2ccc(/C=C3\SC(N4CCOCC4)=NC3=O)o2)cc1	Autophagy mod active, HMGR II inh 11.6
Cc1c(NS(=O)(=O)c2ccc3c(c2)Cc2ccccc2-3)c(=O)n(-c2ccccc2)n1C	HMGR II inh 13.6
O=C1c2ccccc2N2C(=O)c3ccccc3[C@H]2N1c1ccccc1	Arbovirus anti 30
Cc1ccc(S(=O)(=O)/N=S(/C)c2ccccc2)cc1 (centres undefined)	none
CCOCCCNC(=S)NCCCNc1nc2c(C)cc(C)cc2cc1C#N	none
Cc1cc(NC(=O)CSc2nc3ccccc3c(=O)n2CCCC(=O)NCc2ccccc2)n[nH]1	none (no result: Ins promoter up)
COc1ccc(-c2ccc(CO)o2)cc1N	Autophagy mod active
Cc1ccsc1/C=N/NC(=O)c1ccc(Cn2cc(Br)cn2)o1	Autophagy mod active
Cn1c(Cl)cnc1C(O)c1ccccc1 (centres undefined)	none
O=c1[nH]c2ccc(S(=O)(=O)N3CCN(c4ccccc4F)CC3)cc2s1	Arbovirus anti 38
C#CCOCCOCCOCCNc1nc(N2CCN(C(=O)C(CCC(=O)O)n3cc(C(N)CC(C)C)nn3)CC2)nc(N2CCN(C(=O)C(Cc3cc4ccccc4[nH]3)n3cc(C(N)Cc4ccc(O)cc4)nn3)CC2)n1 (centres undefined)	none
CN(c1ccc(OCC(=O)N2CCOCC2)cc1)S(=O)(=O)c1ccc(Cl)cc1	none
Cn1c(Cc2ccccc2)nnc1SCC(=O)N1CCOCC1	NCF1 inh 83
O=C(COCC(=O)NCc1ccccc1)NCc1ccccc1	none
COc1ccc2cc(/C=N/NC(=O)CN(c3ccccc3C)S(=O)(=O)c3ccccc3)c(Cl)nc2c1	Autophagy mod active
OCCC1CN(Cc2cccs2)CCN1Cc1ccccc1 (centres undefined)	HMGR II inh 14.7
CN(C)c1ccc(N=Cc2nc(-c3ccccc3)oc2O)cc1	NCF1 inh 58 (no result: Ins promoter up)
COCCN1Cc2cccc(C(=O)Nc3ccc(S(=O)(=O)N4CCOCC4)cc3)c2C1=O	none
COc1ccc(OC)c(C2CC(=O)c3c([nH]c(C(=O)OC(C)C)c3C)C2)c1 (centres undefined)	Autophagy mod active
Cc1c(-c2cccc(Cl)c2)nc2ccccc2c1C(=O)OCC(=O)Nc1ccc2c(c1)OCO2	none
O=C(N/N=C/C(Cl)=C/c1ccccc1)c1cnccn1	HMGR II inh 14
CCn1c(Cn2nnc(-c3ccccc3)n2)nnc1SCC(=O)Nc1ccc(C(C)=O)cc1	Ins promoter up 4.9
COCCCNC(=S)NNC(=S)Nc1cccc(Cl)c1	none (no result: Autophagy mod, HMGR II inh, Redox H2O2 prof, Arbovirus anti)
Cc1ccc(CNC(=O)COC(=O)c2ccc(S(=O)(=O)N(C)C)cc2)cc1	none
CC1CC(C)CN(C(=O)COc2ccc([N+](=O)[O-])cc2Cl)C1 (centres undefined)	none (no result: Ins promoter up)
O=C(COc1ccc(Br)cc1)Nc1ccccc1N1CCCC1	none
CCOC(=O)CC1C(=O)NCCN1C(=O)c1cc2c(=O)n3cccc(C)c3nc2s1 (centres undefined)	none
CCN(CC)CC(=O)Nc1cccc2c1C(=O)c1ccccc1C2=O	none
CC(=O)Nc1ccccc1OCc1cnc(Cl)s1	none
N#CC1=C(N)N2C(=C(C#N)C1c1ccccc1)Sc1ccccc12 (centres undefined)	Autophagy mod active (no result: Ins promoter up)
Cc1sc2ncnc(Sc3nnnn3-c3ccccc3)c2c1C	none
CCC(=O)N1CC2(C)CN(C(=O)CC)CC(C)(C1)C2	none
CCNc1nc(SCCOc2ccc(Cl)cc2Cl)nc(N(C)C)n1	Arbovirus anti 30
COc1cccc2sc(Nc3nnc(-c4ccccc4Cl)o3)nc12	Autophagy mod active (no result: Ins promoter up)
COc1ccc(C(=O)/C=C/Nc2ccc([N+](=O)[O-])cc2C)cc1OC	none
CC1=NN(c2nc(-c3ccc(Cl)cc3)cs2)C(=O)C1	Arbovirus anti 42.2
Cc1nc([N+](=O)[O-])c(Br)n1Cc1ccc(Cl)c(Cl)c1	none
c1ccc(C2CCC(N3CCNCC3)CC2)cc1 (centres undefined)	none (no result: Ins promoter up)
CN1CCc2c(n(CC(O)CN3CCN(CCO)CC3)c3ccccc23)C1=O (centres undefined)	none
